# Screens (PubChem)
# This is a sample that favours compounds with a hit; in the whole collection about 3.5% have one here.
# GPR151 activ: activators of human GPR151; AID 1508602; activation, % at 11.2 µM; hit rate 1% among 650,000; Q8TDV0; PathHunter beta-arrestin GPR151 cells, luminescence; in the data active = activation above about 4.9%;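 note: 0% = median of compound wells and 100% = cells with positive control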
# TEAD-YAP block: TEAD-YAP interaction inhibition | HEK-TIYL cells, TEAD-Gal4/YAP UAS-luciferase luminescence | inhibition, % at 9.12 µM | hit rate 1.4% among 640,000 | AID 1259422; in the data active = inhibition above about 32%;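 note: 0% = median of test compound wells and 100% = reference inhibitor wells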
# MITF inh: human MITF inhibition, primary screen | inhibition, % at 2.6 µM | AID 1259374 | hit rate 0.91% among 650,000 | O75030 | AlphaScreen MITF homodimerization, bead proximity signal; in the data active = inhibition above about 50%;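 note: 0% = vehicle wells with protein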
# FBW7 activator: human FBW7 E3 ligase activation, primary screen; Q969H0; AlphaScreen FBW7–phospho-cyclin E peptide binding, activator screen; normalized activity (activation), % at 26.1 µM; hit rate 0.13% among 650,000; AID 1259310; in the data active = normalized activity above about 1.9%;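 note: purified mutant Fbw7 with reduced substrate affinity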
# Target sequence (Q969H0 whole entry, looked up): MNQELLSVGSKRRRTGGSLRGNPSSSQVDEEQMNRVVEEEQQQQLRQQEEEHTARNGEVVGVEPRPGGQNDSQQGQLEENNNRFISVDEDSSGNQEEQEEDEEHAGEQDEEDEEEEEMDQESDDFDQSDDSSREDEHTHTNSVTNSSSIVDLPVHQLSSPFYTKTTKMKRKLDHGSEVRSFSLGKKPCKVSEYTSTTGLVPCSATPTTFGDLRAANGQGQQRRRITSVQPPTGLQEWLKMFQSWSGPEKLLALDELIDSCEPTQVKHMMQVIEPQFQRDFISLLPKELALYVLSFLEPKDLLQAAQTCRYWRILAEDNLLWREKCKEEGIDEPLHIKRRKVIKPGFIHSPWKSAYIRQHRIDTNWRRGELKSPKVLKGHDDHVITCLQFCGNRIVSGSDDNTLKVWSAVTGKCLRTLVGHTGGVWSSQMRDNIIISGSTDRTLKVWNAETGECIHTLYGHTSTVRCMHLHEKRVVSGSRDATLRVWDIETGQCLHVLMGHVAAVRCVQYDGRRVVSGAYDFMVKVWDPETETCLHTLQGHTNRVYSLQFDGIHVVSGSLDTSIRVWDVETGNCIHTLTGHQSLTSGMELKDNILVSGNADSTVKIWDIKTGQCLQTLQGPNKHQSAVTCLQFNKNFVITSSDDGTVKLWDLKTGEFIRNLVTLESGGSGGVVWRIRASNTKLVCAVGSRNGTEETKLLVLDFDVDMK
# MITF confirm: confirmation of human MITF inhibitors; shares compounds with MITF inh; AlphaScreen MITF homodimerization, biotin/His-MITF beads; inhibition, % at 2.6 µM; hit rate 16% among 4,700;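 active = inhibition above a cutoff derived from the DMSO control wells, cut at about 28% in these data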;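 note: 0% = MITF dimer wells with DMSO only; inhibitors lower the bead chemiluminescence by keeping MITF from dimerizing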
# AlphaScreen DR: optically interferes with AlphaScreen signal in dose response; AID 1259373; IC50, µM; shares compounds with MITF inh; hit rate 6% among 480; AlphaScreen optical interference counterscreen, cell-free; call rule not given here
# AS interf ctr: optically interferes with AlphaScreen signal; shares compounds with MITF inh; LysRS AlphaScreen counterscreen, signal interference, triplicate; inhibition, % at 2.6 µM; hit rate 7.6% among 4,700;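 active = inhibition above a cutoff derived from the DMSO control wells, cut at about 30% in these data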
# GPR151 conf act: human GPR151 activation, confirmation screen. AID 1508609. activation, % at 11.2 µM. 6,700 tested, under 10 active. shares compounds with GPR151 activ. GPR151 PathHunter beta-arrestin cells, luminescence, 90 min; % of EA-reagent control over plate median;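 active = mean percent activation across replicates above the confirmation screen cutoff of 4.91%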
# GPR119 ag: activates human GPR119 in a GPR151 counter-screen; shares compounds with GPR151 activ; GPR119 PathHunter beta-arrestin cells, luminescence, 90 min; 0 = compound-well median, 100 = enzyme-acceptor control; activation, % at 11.2 µM; hit rate 0.3% among 6,700; AID 1508611;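 active = mean percent activation in the counterscreen above 29.09%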;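 note: counterscreen on off-target GPR119 to flag nonselective hits from the GPR151 activator screen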
# Starred values were filed as active, the others as inactive; · = no result shown.
SMILES,GPR151 activ,TEAD-YAP block,MITF inh,FBW7 activator,GPR151 conf act,GPR119 ag,others
CCCCn1c(O)c(C2=c3ccccc3=NC2=O)c2ccccc21,-2,13,26,0,·,·,
Cc1ccc(OCCOCCN2CCCCC2)c([N+](=O)[O-])c1,7.6*,4,77*,0,-1,-12,MITF confirm=12;AS interf ctr=14
CC(C)(C)c1csc(NC(=O)c2cc([N+](=O)[O-])cc([N+](=O)[O-])c2)n1,-1,8,-11,0,·,·,
CN(CC(=O)NC1CCCCCC1)S(=O)(=O)c1ccccc1,8.6*,-14,7,0,0,2,
CCOC(=O)C1=C(C)N=c2s/c(=C\c3ccc(Br)o3)c(=O)n2C1c1cccs1 (stereo unspecified),4.9*,6,2,0,-1,0,
COc1cccc2cc(C(=O)Nc3ccc(F)c(Cl)c3)c(=Nc3ccc(C(=O)O)cc3)oc12,0,6,11,1,·,·,
CCOc1ccc(-n2c(N)c(C(=O)Nc3ccccc3C)sc2=S)cc1,0,7,13,0,·,·,
CC(C)c1ccc(NC(=O)CSc2nc3cc4c(cc3c(=O)n2CCC2=CCCCC2)OCO4)cc1,5.9*,4,-4,0,-1,7,
COc1ccc(/C=N/N(C)C2=NCCN2)c(OC)c1OC,6.9*,2,3,0,0,-8,
COC(=O)c1c(NC(=O)C(C)(C)C)sc(C)c1C,0,-2,22,0,·,·,
CN1CCCN(Cc2cccc(Oc3ccccc3)c2)CC1,3,4,55*,0,·,·,MITF confirm=-1;AS interf ctr=7
CCOc1ccc(Cl)cc1C1C2=C(CC(C)(C)CC2=O)N(C)C2=C1C(=O)CC(C)(C)C2,0,4,12,0,·,·,
Cc1ccc(C(=O)NCc2ccc(Cl)cc2)o1,7.7*,-7,5,0,1,-9,
CCC(=O)Nc1cc(CNC(=O)Cc2csc(C)n2)cc(C(=O)OC)c1,-1,3,17,0,·,·,
CC1CN(CCCOc2cc(Cl)ccc2Cl)CC(C)O1 (stereo unspecified),8.0*,2,67*,0,0,-9,MITF confirm=2;AS interf ctr=15
CCOC(=O)C1=C(C)N=c2s/c(=C/c3cc(Br)c(Br)o3)c(=O)n2C1c1cccs1 (stereo unspecified),-1,-10,3,0,·,·,
N#Cc1ccccc1C(Br)C(Br)C(=O)O (stereo unspecified),6.0*,-5,-2,0,-1,-8,
O=C(c1ccncc1)N1CCN(Cc2ccc(Br)cc2)CC1,10*,2,77*,0,1,16,MITF confirm=6;AS interf ctr=22
NC(=O)C(=O)NCc1ccc(Cl)cc1,5.9*,-1,2,1,0,-2,
O=C(O)C1CCCN1C(=O)Nc1ccc2c(c1)OCCO2 (stereo unspecified),-2,-17,0,0,·,·,
COc1ccc([N+](=O)[O-])cc1N(CC(=O)NCc1ccc2c(c1)OCO2)S(C)(=O)=O,0,-11,4,0,·,·,
O=C(Nc1cnc(-c2ccccc2)nc1)c1ccc([N+](=O)[O-])cc1,1,-6,7,0,·,·,
CCOc1ccc(-c2noc(CCC(=O)NC)n2)cc1OC,0,-15,-1,0,·,·,
COc1cccc(CC(=O)Nc2nc3ccccc3[nH]2)c1,5.6*,-5,4,0,0,-6,
Cc1cccc(C(=O)Nc2cccc(-c3nc4ccccc4s3)c2)c1,0,0,-7,0,·,·,
SMILES,GPR151 activ,TEAD-YAP block,MITF inh,FBW7 activator,GPR151 conf act,GPR119 ag,others
Cc1c(C#N)c2nc3c(c(-c4ccccc4)c2n1-c1ccccc1)C(=O)CC(C)(C)C3,0,6,9,0,·,·,
COc1ccc(NC(=O)c2cnc(N3CCN(c4ncccn4)CC3)c3ccccc23)cc1OC,5.3*,50*,63*,0,0,30*,MITF confirm=-9;AS interf ctr=-4
CCN1CCN(CCOc2ccc(C)cc2OC)CC1,5.8*,4,76*,0,0,-2,MITF confirm=15;AS interf ctr=19
Cc1nc(Nc2cccc([N+](=O)[O-])c2)c2c3c(sc2n1)CCCC3,-1,-1,-9,0,·,·,
COC(=O)c1ccc(N=Cc2nc(-c3ccc([N+](=O)[O-])cc3)oc2O)cc1,0,-2,1,0,·,·,
COc1ccccc1N1CC(C(=O)Nc2nnc(SC3CCCC3)s2)CC1=O (stereo unspecified),6.2*,11,3,0,1,1,
Cn1c(=O)c2c(nc3n(CCc4ccccc4)c(-c4ccccc4)cn23)n(C)c1=O,1,8,-17,0,·,·,
Cc1ccc2oc(C(=O)NCCc3ccc(S(N)(=O)=O)cc3)c(C)c2c1,-2,9,14,1,·,·,
O=C1N[C@@H](COCc2ccccc2)C(=O)N2CCN(C(=O)NCc3ccccc3)C[C@H]12,7.7*,6,75*,0,0,11,MITF confirm=72*;AlphaScreen DR=>6.5;AS interf ctr=-3
Cc1ccc(-c2nc3n(n2)C(c2cccc(O)c2)C2=C(CC(C)(C)CC2=O)N3)cc1 (stereo unspecified),-1,-2,10,0,·,·,
COC(=O)N(C)c1nc2ccccc2s1,5.1*,-20,72*,0,0,-10,MITF confirm=-2;AS interf ctr=-7
COC(=O)c1cccc(C(=O)N2CCC[C@@H]3CN(CCC(C)C)CC[C@H]32)c1,-1,10,6,0,·,·,
O=C(CSc1nc2ccccc2[nH]1)Nc1ccc(Cl)c(C(=O)O)c1,0,-4,-3,-1,·,·,
CC[C@@H]1NC(=O)[C@@H]2C[C@H](NC(=O)c3cccc(F)c3F)CN2C1=O,9.7*,9,6,0,0,5,
CCOc1ccc(NC(=O)CN(C2CCCCC2)S(=O)(=O)c2ccccc2)cc1,6.0*,2,-14,0,0,14,
Cc1nonc1CC(=O)N1CCCC(CCC(=O)N(C)CCc2ccccn2)C1 (stereo unspecified),7.7*,12,10,0,0,-3,
COc1cc(C=C(C#N)C#N)ccc1OC(=O)c1cccs1,-1,-1,3,0,·,·,
Cc1ccc(-n2c(=O)c3oc4ccccc4c3n(CC(N)=O)c2=O)cc1,5.5*,-4,54*,0,0,-5,MITF confirm=11;AS interf ctr=12
COc1cc(C)nc(N2CCC(C(N)=O)CC2)n1,5.2*,0,-7,0,0,0,
CCc1ccc(CN2CCN(Cc3cccc(Oc4ccccc4)c3)CC2)cc1,-1,0,67*,0,·,·,MITF confirm=4;AS interf ctr=7
COc1cccc(CNC(=S)NC2CCCC2)c1,6.3*,4,-7,0,0,-7,
CN(C1CCCC1)S(=O)(=O)c1ccc(C(=O)Nc2cc(Cl)ccc2Cl)cc1,0,1,-17,0,·,·,
S=C(NCCN1CCOCC1)Nc1cccc2cnccc12,0,-8,-11,0,·,·,
